Only a selection was taken, and hits are over-represented in it overall.
AmpC inh no detg: AmpC beta-lactamase inhibition without detergent | AmpC nitrocefin hydrolysis, absorbance 480 nm, 0.0001% Triton | Potency, µM (doses to about 57.1 µM), usual class: inhibitors | AID 485341 | 330,000 tested, 0.52% active; note: nearly all actives have a fitted effect of over 20% in size
Target sequence (P00811 whole entry, looked up): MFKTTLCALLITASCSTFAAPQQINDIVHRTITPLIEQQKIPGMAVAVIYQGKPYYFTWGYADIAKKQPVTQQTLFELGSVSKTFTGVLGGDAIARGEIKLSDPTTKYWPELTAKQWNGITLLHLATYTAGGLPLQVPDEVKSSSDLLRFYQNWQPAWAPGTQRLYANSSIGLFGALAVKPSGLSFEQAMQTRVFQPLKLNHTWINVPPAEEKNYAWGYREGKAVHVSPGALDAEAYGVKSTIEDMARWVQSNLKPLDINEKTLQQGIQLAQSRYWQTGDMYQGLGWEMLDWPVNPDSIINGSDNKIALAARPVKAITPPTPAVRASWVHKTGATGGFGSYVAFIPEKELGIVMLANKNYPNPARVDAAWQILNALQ
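AmpC (5.3 nM in the dispensed reagent) in 20 mM phosphate pH 7.0 with 0.01% (detergent screen) or 0.0001% Triton X-100 was preincubated with compounds for 15 min at room temperature. Nitrocefin was then added from an 800 uM solution, and hydrolysis was followed at 480 nm.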
AmpC detergent: blocks E. coli AmpC beta-lactamase in detergent assay. P00811. AmpC hydrolysis of nitrocefin, absorbance 480 nm, 0.01% Triton. Potency, µM (titrated, usually from 114 µM), actives largely listed as inhibitors. 370,000 tested, 0.041% active; note: nearly all actives have a fitted effect of over 25% in size
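20 mM phosphate pH 7.0 + 0.01% (detergent screen) or 0.0001% Triton X-100; 5.3 nM AmpC reagent; cpd preinc 15 min RT; nitrocefin (800 uM stock) to start; A480 q20 s × 4 min; Activity was normalised to no-enzyme and no-compound control wells.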
NS1 function inh: blocks influenza NS1 protein function | 270,000 tested, 0.4% active | Potency, µM (titrated, usually from 46.1 µM); calls by dose curve; note: actives are rising curves; nearly all actives have a fitted effect of over 50% in size
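Read-out: OD600 growth recovery of NS1-expressing budding yeast. Cells grown overnight at 30C in -URA glucose medium, washed, resuspended and diluted 1:100 in 2% galactose assay medium, pH 6.0. Same strain lacking NS1 served as positive control.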
CHX counter: counter-screen for Shiga toxin inhibitors: cycloheximide protein synthesis inhibition | 300,000 tested, 12% active | cell reporter, cycloheximide protein synthesis inhibition counterscreen | max response, %; in the data active = max response mostly above about 13%, no sharp cut-off; inactive = mostly below about 14%; note: read at 38.3 µM for the half of the compounds with a filed dose
Shiga inhibitor: blocks Shiga toxin action in Vero cells. 290,000 tested, 9.2% active. Vero cells, Shiga toxin protein synthesis inhibition reporter. inhibition, % at 38.7 µM. AID 2315; in the data active = inhibition mostly above about 28%, no sharp cut-off; inactive = mostly below about 43%
Each line names hits and unclear results; the compound was inactive in the other large screens. Unless noted, calls come from the whole dose curve; as a rule, active = well fitted curve in the direction sought with a large enough effect; inconclusive = small, poorly fitted or top-dose-only effect, or another doubt; inactive = no such curve, though single readings can be large; an effect the other way counts as inactive or inconclusive.

Cc1cccc(/N=C/c2sc3ccccc3c2O)n1	CHX counter 44, Shiga inhibitor 39
COc1ccccc1CNC(=O)COC(=O)c1ccc(-n2cnnn2)cc1	none (no result: NS1 function inh, CHX counter, Shiga inhibitor)
c1ccc2nc3c(nc2c1)c1ccccc1n3CCN1CCOCC1	Shiga inhibitor 42
COC(=O)c1cc(-c2cccc(OC)c2)on1	none
O=C(NN=C1CCC(=NNC(=O)c2ccccn2)CC1)c1ccccn1	CHX counter 55, Shiga inhibitor 51
CN1C(=O)Cc2cc(S(=O)(=O)CCC(=O)Nc3ccc(Cl)cc3)ccc21	none (no result: AmpC inh no detg, NS1 function inh, CHX counter, Shiga inhibitor)
CCSc1nnc(NC(=O)c2cccnc2)s1	CHX counter 17
Cc1cccc(Cn2c(=O)oc3ccc(C)cc32)c1	none
Cn1c(-c2ccc3c(c2)OCO3)cnc1NC(=O)CCC(=O)NCCc1ccccc1	AmpC detergent inconclusive, CHX counter 18, Shiga inhibitor 65
CSCC[C@H](NC(=O)[C@H](CC(C)C)NC(=O)CNC(=O)[C@H](Cc1ccccc1)N(C)C(=O)[C@H](Cc1ccccc1)NC(=O)[C@H](CC(=O)O)NC(=O)[C@@H](N)CC(=O)O)C(N)=O	none (no result: AmpC inh no detg, AmpC detergent, NS1 function inh)
CCCCCC1=C(C(=O)OC)C(C(=O)OCC)N(S(=O)(=O)C(F)(F)F)c2ccccc21 (stereo not drawn)	none (no result: AmpC detergent, NS1 function inh)
COc1ccc(-c2csc(NC(=O)C3CC(=O)N(c4ccc5c(c4)OCCO5)C3)n2)cc1 (stereo not drawn)	NS1 function inh inconclusive, CHX counter 24
O=C(Nc1ccc(F)cc1F)c1ccc(-c2ccccc2)s1	none (no result: AmpC inh no detg, NS1 function inh, CHX counter, Shiga inhibitor)
COc1ccc(O)c(-c2cn[nH]c2-c2cccs2)c1	none
CC(Cc1cccs1)NC(=S)Nc1ccccc1 (stereo not drawn)	CHX counter 18.3, Shiga inhibitor 39.7
COc1ccc(OCC(=O)NC2CC(C)(C)NC(C)(C)C2)cc1	AmpC detergent inconclusive, CHX counter 31
CCOc1cccc(NC(=O)c2cccc(F)c2)c1	CHX counter 20, Shiga inhibitor 102
Cc1ccc(C2Nc3ccccc3NC3=C2C(=O)CC(C)(C)C3)c(O)c1 (stereo not drawn)	CHX counter 14
Cc1ccc(S(=O)(=O)N(C)c2ccc(OCC(=O)O)cc2)cc1	none
COc1ccc(/C=N\Nc2ccc([N+](=O)[O-])cc2[N+](=O)[O-])c(C(=O)O)c1OC	none
Cc1csc(NC(=O)c2ccc(S(=O)(=O)N(C)c3ccccc3)cc2)n1	CHX counter 34, Shiga inhibitor 42
O=C(NNC(=O)c1ccc(-c2ccc([N+](=O)[O-])cc2)o1)c1ccncc1	none (no result: NS1 function inh, CHX counter, Shiga inhibitor)
O=C(CSc1nnc(-c2cccs2)o1)Oc1ccccc1	none (no result: AmpC inh no detg, NS1 function inh, CHX counter, Shiga inhibitor)
CC(=O)c1cccc(NC(=O)N2CCC(c3ccc(C)cc3)C2)c1 (stereo not drawn)	Shiga inhibitor 49 (no result: NS1 function inh)
COc1cc(/C=N/NC(=O)CN2CCCCC2)ccc1OCc1ccccc1	CHX counter 28, Shiga inhibitor active
COc1ccccc1CNC(=O)COc1cc2c(c3oc(=O)cc(C)c13)CCC(C)(C)O2	none
COc1cccc(NC(=O)c2ccccc2-c2nc(-c3ccc(F)cc3)no2)c1	none
O=C(Nc1ccc2c(c1)OCO2)C1CCN(C(=O)CSc2ncnc3ccccc23)CC1	CHX counter 34, Shiga inhibitor 44
CCN(CCN1CCCC1)C(=O)c1cc(COc2ccccc2SC)on1	none
CCOc1ccc(NC(=O)c2cc(OC)nc3ccccc23)cc1	none
COCC(C)n1c(C)cc(C(=O)COC(=O)c2oc3ccccc3c2C)c1C (stereo not drawn)	none
CCC(=O)Nc1cccc2cccnc12	none
CCOc1ccc(CN(CCc2ccc3c(c2)OCO3)Cc2cc(OC)c(OC)cc2OC)cc1	none (no result: AmpC inh no detg, NS1 function inh, CHX counter, Shiga inhibitor)
COc1cc(SC)ccc1C(=O)Nc1ccc(OCC(=O)N2CCOCC2)cc1	CHX counter 17, Shiga inhibitor 61
CC(=O)Nc1cccc(NC(=O)c2ccc(COc3ccccc3)cc2)c1	CHX counter 59, Shiga inhibitor 109
CCCCN(CC)C(=O)c1ccc(-c2ccccc2)cc1	none
Cn1c(SCC(=O)Nc2ccc(F)cc2)nnc1C1CC1	none
Cc1ccc(NN2C(=O)C=CC2=O)cc1	none
COC(=O)CSc1nc2ccc(N)cc2s1	CHX counter 19
CCC(=O)C1CCCN(C(=O)CCc2nnc(-c3ccc4c(c3)OCO4)o2)C1 (stereo not drawn)	CHX counter 38, Shiga inhibitor 51
C=CCOc1ccc(CN(C)CC(=O)N(CC(C)C)c2c(N)n(CC(C)C)c(=O)[nH]c2=O)cc1	AmpC inh no detg 6.31µM
O=C(CSc1nccn1-c1ccccc1)N1CCc2ccccc21	none
O=C(NC1CCCCC1)c1cc(-c2cccc(Cl)c2)on1	CHX counter 27, Shiga inhibitor 39
